uPA surface inh: cell surface uPA generation inhibition | cell surface uPA generation assay, qHTS | Potency, µM (doses to about 38.3 µM), without a hit: at the highest dose activity change, negative = inhibition, most hits filed as inhibitors | 330,000 compounds, 0.31% hits; active = well fitted inhibition curve with a large enough effect; inconclusive = small, poorly fitted or top-dose-only effect; inactive = no such curve, though single readings can be large or run the other way; tested in mouse RAW 264.7 cells; also: potency is read from the fitted curve at half-maximal effect; nearly all actives have a fitted effect of over 55% in size
HT1080NT lethal: kills 2HG-producing HT-1080-NT fibrosarcoma cells | HT-1080-NT fibrosarcoma viability, CellTiter-Glo ATP luminescence, 48 h | Potency, µM (doses to about 46.1 µM), for inactives: at the highest dose activity, negative = less viability, most hits filed as cytotoxic | 360,000 compounds, 1.6% hits | AID 686970;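 also: NT is the 2HG producing partner of a matched IDH1 knockdown line; potency is read from the fitted curve at half-maximal effect; 0% = DMSO-treated cells and -100% = media-only wells without cells; nearly all actives have a fitted effect of over 55% in size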
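HT-1080-NT fibrosarcoma cells (2HG-overproducing), 750 cells/well in RPMI with 5% FBS, dosed after 2 h and incubated 48 h at 37C. CellTiter-Glo luminescence normalized to DMSO and no-cell wells; concentration-response curves fitted and classed.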
TDP1 cell noCPT: qHTS for Inhibitors of human tyrosyl-DNA phosphodiesterase 1 (TDP1): qHTS in cells in absence of CPT; DT40 Tdp1-/- hTDP1 cells, no CPT, ATP luminescence, 48 h; AID 686978, 2013; Potency, µM (doses to about 46.2 µM), inactives show at the top dose activity change, negative = growth inhibition, usual class: inhibitors; 420,000 compounds, 15% hits; also: potency is read from the fitted curve at half-maximal effect; nearly all actives have a fitted effect of over 55% in size
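Luminescent ATP content (CellTiter-Glo) served as the growth readout. Knockout chicken DT40 cells expressing human TDP1 were exposed to compounds without camptothecin for a minimum 48 hr at 37 °C.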
HT1080 IDH1KD tx: toxicity to HT-1080 IDH1 knockdown cells (counter line); 360,000 compounds, 2% hits; AID 686971; Potency, µM (titrated, usually from 46.1 µM), for the others: at the top dose activity, negative = toxicity, most hits filed as cytotoxic; HT-1080 IDH1 knockdown viability, ATP luminescence, 48 h;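 also: potency is read from the fitted curve at half-maximal effect; 0% = DMSO wells and -100% = cell-free medium wells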
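Using the IDH1-knockdown HT-1080 line run in the same batch and compound series as the NT line, viability after 48 h at 37 °C was determined by CellTiter-Glo luminescence and expressed as % activity.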
IL-1B inflam inh: blocks inflammasome-driven IL-1 beta release. THP-1 LPS/ATP IL-1B secretion, AlphaLISA, 16 h; hits give low values. activity change, % at 57.5 µM. 360,000 compounds, 4.7% hits. AID 743279; in the data active = activity change below about -50%; inconclusive = mostly about -30% to -49%
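Secreted IL-1B measured by AlphaLISA bead assay after 16 h compound exposure of THP-1 cells; compounds (final up to 57.5 uM) added 1 h before LPS (250 ng/mL) and ATP (1.25 mM) stimulation; lower signal means less secretion.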
TDP1 cell CPT: growth inhibition of DT40 Tdp1-/-;hTDP1 cells with camptothecin (screen for TDP1 inhibitors); 420,000 compounds, 12% hits; chicken DT40 Tdp1-/-;hTDP1 cells + 20 nM CPT, ATP luminescence, 48 h; Potency, µM (titrated, usually from 46.2 µM), for inactives: at the top dose activity change, negative = growth inhibition, usual class: inhibitors; also: potency is read from the fitted curve at half-maximal effect; nearly all actives have a fitted effect of over 55% in size
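Chicken DT40 Tdp1-/- cells stably complemented with human TDP1 were seeded at 400 cells/well in medium containing 20 nM camptothecin, exposed to pin-transferred compounds, and grown at 37 °C for at least 48 hr. Viability was read as ATP luminescence.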
* marks the source's active call; other numbers are inactive results; ? = inconclusive; . = no result given; [ ] = remark or other dose. Most compounds without a hit are left out; they make up all but 19% or so of the library. Unless noted, calls follow the shape of the dose curve; as a rule, active = well fitted curve in the direction sought with a large enough effect; inconclusive = small, poorly fitted or top-dose-only effect, or another doubt; inactive = no such curve, though single readings can be large; an effect the other way counts as inactive or inconclusive. Unless noted, % is scaled to controls: 0 for no effect and ±100 for the full control effect.

SMILES	uPA surface inh	HT1080NT lethal	TDP1 cell noCPT	HT1080 IDH1KD tx	IL-1B inflam inh	TDP1 cell CPT
O=c1ccn(Cc2ccccc2)c2ccccc12	-9.7%	0.9%	13µM*	1.3%	30.9	11.6µM*
O=C(c1ccc2c(=O)n(CC3CCCO3)c(=S)[nH]c2c1)N1CCN(C(=O)c2ccco2)CC1 (stereo not drawn)	.	9.5%	?	-0.6%	.	?
CCCNC(=O)C1(C)CCN(C(=O)c2cccnc2Oc2ccccc2)C1 (stereo not drawn)	.	3.2%	-11.5%	12.1%	-1.3	-9.5%
Cc1ccc2c(c1Br)C(O)(CC(=O)c1ccc(F)cc1)C(=O)N2 (stereo not drawn)	.	.	?	.	.	-16.0%
Nc1ccc(N2CCN(C(=O)c3cccs3)CC2)cc1	-14.7%	-1.0%	14.6µM*	-1.2%	-4.5	?
COc1ccc(C)cc1Nc1cc(C)nc(C)n1	.	.	?	.	.	-27.1%
Cc1csc(SCC(=O)Nc2ccc(S(=O)(=O)N3CCCC3)cc2)n1	0.4%	-5.0%	-20.4%	-11.7%	4.7	18.4µM*
COc1cc(C(=O)NCC2CCCO2)ccc1OCc1ccc(Cl)cc1 (stereo not drawn)	5.0%	-5.3%	?	-3.7%	0.0	?
CCOc1ccc(NC(=O)c2sc3nc(-c4ccc(OC)cc4)cn3c2C)cc1	.	.	7.31µM*	.	.	16.4µM*
COc1ccc(Nc2nc(C(C)(C)C)nc3c2nnn3Cc2ccccc2Cl)cc1OC	5.8%	-1.9%	14.6µM*	-1.2%	-5.9	18.4µM*
COc1ccc2c(CNCc3ccc(C)o3)c(C(=O)O)n(Cc3ccccc3C)c2c1	.	.	3.26µM*	.	.	7.31µM*
CC(C)=CCc1c(O)c(CC=C(C)C)c2c(c1O)C(=O)CC(c1ccc(O)cc1)O2 (stereo not drawn)	4.8%	?	18.4µM*	?	29.0	?
COc1ccc(Br)c(C(=O)Nc2cc3c(cc2N2CCCCC2)n(C)c(=O)c(=O)n3C)c1	.	.	8.2µM*	.	.	23.1µM*
Cc1cccc(Oc2nc3ccccn3c(=O)c2/C=C(\C#N)c2nc3ccccc3s2)c1C	.	.	4.61µM*	.	.	20.6µM*
Cc1cc(C)cc(OCC(=O)Nc2nc(-c3ccccn3)cs2)c1	-0.3%	?	?	?	93.8	?
CCCC(=O)Nc1nnc(SCc2cc(=O)n3cccc(C)c3n2)s1	.	.	-24.3%	.	.	-5.5%
COc1ccccc1Oc1nc2c(C)cccn2c(=O)c1/C=C(\C#N)c1nc2ccccc2[nH]1	.	.	-10.1%	.	.	-1.4%
O=S(=O)(c1ccccc1)N1CCC2(CCN(c3ccc(-c4ccccc4)cc3)CC2)CC1	.	.	-6.2%	.	.	?
Cc1nc(N2CCN(C(=O)c3ccc(Cl)cc3)CC2)c(C#N)c2c1COC(C)(C)C2	4.7%	-8.9%	?	-16.3%	-15.5	29.1µM*
COc1cc(C(=O)NC2CCN(CC(=O)Nc3cccc(C)c3C)CC2)cc(OC)c1OC	-1.0%	-12.7%	?	2.0%	-4.3	18.4µM*
CN1CCN(C(=O)c2ccc(-c3cnc4cccnn34)cc2)CC1	.	23.4%	-12.2%	0.0%	-17.0	-29.8%
CC(C)CN(C(=O)CSc1nn(-c2ccc(Cl)cc2)c(=S)s1)C1CCS(=O)(=O)C1 (stereo not drawn)	-6.5%	-9.8%	18.4µM*	-16.7%	-13.6	?
Cc1noc(C)c1-c1ccc(C(=O)Nc2cccc(NS(C)(=O)=O)c2)c2occc12	.	-4.5%	?	-11.7%	5.4	?
Cc1ccc(N2CCN(C(=O)c3cccs3)CC2)cc1C	-0.3%	14.1%	-26.1%	-3.7%	-7.4	-1.1%
CC1(C(=O)NS(=O)(=O)c2ccc(Cl)s2)CCN1C(=O)c1ccc(C2CCCCC2)cc1 (stereo not drawn)	.	-0.4%	-11.0%	11.5%	6.7	-5.6%
SMILES	uPA surface inh	HT1080NT lethal	TDP1 cell noCPT	HT1080 IDH1KD tx	IL-1B inflam inh	TDP1 cell CPT
Cc1cnc(NC(=O)CSc2ncc(-c3ccccc3)n2Cc2ccco2)s1	-2.2%	?	?	?	-12.4	18.4µM*
Cc1cccc2c1-c1sc(C(=O)N3CCCCC3)cc1CO2	?	-0.4%	?	-13.5%	-27.9	?
COc1ccc2cc3cc(C(=O)NCCN4CCc5ccccc5C4)oc3nc2c1	1.3%	-23.9%	?	?	-19.8	?
Cc1ccc(C)c(NC(=O)Cn2c(=O)oc3cc(S(=O)(=O)NCc4ccccc4)ccc32)c1	.	.	8.2µM*	.	.	13µM*
COc1ccccc1N1CCN(CC(=O)c2c(C)[nH]c3ccccc23)CC1	10.7%	-22.2%	?	-27.6%	-8.0	?
O=[N+]([O-])c1ccccc1Oc1ccc(S(=O)(=O)N2CCOCC2)cc1	-23.9%	-3.0%[9.24 µM]	20.6µM*	-0.2%	0.0	?
Cc1ccccc1N1CCN(C(=O)C2CCC(=O)N(C3CCCC3)C2)CC1 (stereo not drawn)	2.5%	4.4%	5.9%	8.8%	33.2	-9.7%
Cc1cccc(N2CCN(C(=O)C3CC(=O)N(C4CCCC4)C3)CC2)c1C (stereo not drawn)	-10.2%	10.8%	23.1µM*	-8.2%	-2.2	18.4µM*
CC(C)CC(=O)N1CCN(S(=O)(=O)c2ccc(C3CCCCC3)cc2)CC1	-6.7%	3.2%	11.6µM*	-4.3%	0.0	20.6µM*
COc1ccc(S(=O)(=O)N2C(=O)/C(=C3\SC(N)=NC3=O)c3ccccc32)cc1	-1.2%	?	-13.2%	12.8%	15.0	-0.8%
CC(C)Cc1nc(N2CCOCC2)c(C#N)c2c1COC(C)(C)C2	3.0%	-2.9%	?	-3.7%	1.7	-14.4%
N#C/C(=C\c1ccncc1)c1ccccn1	-11.9%	?	?	?	-100.0*	1.4%
CCN(CC(=O)NCc1ccc(F)cc1)C(=O)/C=C/c1ccc(S(=O)(=O)N(CC)CC)cc1	-12.6%	16.4µM*	20.6µM*	4.61µM*	40.9	23.1µM*
COc1cc(C(C(=O)NC2CCCC2)N(CCO)C(=O)Cn2nnc(-c3ccc(C)o3)n2)ccc1O (stereo not drawn)	3.5%	9.1%	5.4%	-1.9%	-2.7	0.0%
CSc1nc(C)c(CCO)c(=O)[nH]1	1.6%	23.1%	1.6%	12.4%	-4.9	20.4%
COc1cccc2c1OC[C@@H](CO)[C@H]2N(C)C(=O)Nc1ccc(Cl)cc1Cl	-8.0%	0.1%	10.3µM*	-15.4%	23.0	13µM*
Cc1ccc(S(=O)(=O)N(C)CCN(C)S(=O)(=O)c2ccc(C)cc2)cc1	2.1%	14.6%	23.1µM*	0.7%	4.6	?
COc1ccc(NC(=O)CCc2nc(-c3ccc(C)cc3)no2)cc1Cl	-3.1%	-6.5%	16.4µM*	-21.1%	3.5	16.4µM*

Bioassay records as filed in PubChem.
